Test results reported in PubChem BioAssay AID652071 (NMMLSC, 2013).

assay: yeast cytosolic pH changes via V-ATPase – S. cerevisiae, pHLuorin, powder set 4, dose response (AID 652071); details: S. cerevisiae pHLuorin cytosolic pH fluorescence; series mostly up to 100 µM; response change, sign ambiguous: at the top concentration; call rule not given here

Response change, sign ambiguous, inactive:
CC(=O)N1CCN(c2ccccc2NC(=O)c2cccc(C(F)(F)F)c2)CC1 4.04%, CC(=O)N1CCN(c2ccccc2NC(=O)c2cccc(S(C)(=O)=O)c2)CC1 20.5%, CN1CCN(c2ccccc2NC(=O)c2ccc(C(F)(F)F)o2)CC1 -7.3%, N#CCc1cccc(C(=O)N2CCN(c3nc4ccc(F)cc4s3)CC2)c1 19.6%, O=C(Nc1ccccc1N1CCCCC1)c1ccc(C(F)(F)F)o1 -23.6%, CN1CCN(c2ccccc2NC(=O)c2cccc(C(N)=O)c2)CC1 -19.6%, CN1CCN(c2ccccc2NC(=O)c2cccc(CC#N)c2)CC1 -0.68%, CC(=O)N1CCN(c2ccccc2NC(=O)c2cncc(Cl)n2)CC1 -21.5%, CN1CCN(c2ccccc2NC(=O)c2cccc(C(F)(F)F)c2)CC1 -1.46%, CN1CCN(c2ccccc2NC(=O)c2cccc(CS(C)(=O)=O)c2)CC1 -10.9%, N#Cc1cccc(C(=O)Nc2ccccc2N2CCCCC2)c1 -29.4%, CC(=O)N1CCN(c2ccccc2NC(=O)c2cccc(CN(C)C)c2)CC1 11.7%, CN1CCN(c2ccccc2NC(=O)c2ccc(Cl)o2)CC1 12%, CC(=O)N1CCN(c2ccccc2NC(=O)c2ccc(S(C)(=O)=O)o2)CC1 -31.2%
